This is a sample that favours compounds with a hit; in the whole collection about 32% have one here.
PostGolgi yeast: growth inhibition of a yeast mutant, post-Golgi transport screen; post-Golgi transport phenotypic cell assay; inhibition, % at 10 µM; hit rate 0.9% among 98,000; AID 739;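 note: yeast cells grown in 1536-well plates; yeast grown about 18 h at 30C before absorbance read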
PostGolgi ctrl: growth of the yeast control strain, post-Golgi counter-screen. efflux-deficient yeast background strain, growth absorbance A615, 16 h. inhibition, % at 10 µM. hit rate 5% among 98,000. AID 738
CYP2C9 activ: activators of human CYP2C9; hit rate 1.4% among 96,000; recombinant CYP2C9, luciferin-H conversion, luminescence; hits give high values; factor 1 = untreated enzyme, 0 = blocked; activation factor at 5 µM; P11712;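 active = activation factor of 2 or more for CYP2C9 at a 5 µM dose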
CYP2C9 inh: inhibitors of human CYP2C9. P11712. CYP2C9 Supersomes, luciferin-H conversion, luminescence. inhibition, % at 5 µM. hit rate 20% among 96,000;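 active = blocking of liver enzyme CYP2C9 beyond about 50% at 5 µM, limit read from the data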
CYP2C19 activ: activators of human cytochrome P450 2C19; P33261; activation factor at 5 µM; recombinant CYP2C19, luciferin-H EGE luminescence; hits give high values; 0 = fully inhibited enzyme, 1 = untreated enzyme; 96,000 tested, under 10 active; AID 1025;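 active = activation factor of at least 2 at 5 µM in the primary screen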
Target sequence (P33261 whole entry, looked up): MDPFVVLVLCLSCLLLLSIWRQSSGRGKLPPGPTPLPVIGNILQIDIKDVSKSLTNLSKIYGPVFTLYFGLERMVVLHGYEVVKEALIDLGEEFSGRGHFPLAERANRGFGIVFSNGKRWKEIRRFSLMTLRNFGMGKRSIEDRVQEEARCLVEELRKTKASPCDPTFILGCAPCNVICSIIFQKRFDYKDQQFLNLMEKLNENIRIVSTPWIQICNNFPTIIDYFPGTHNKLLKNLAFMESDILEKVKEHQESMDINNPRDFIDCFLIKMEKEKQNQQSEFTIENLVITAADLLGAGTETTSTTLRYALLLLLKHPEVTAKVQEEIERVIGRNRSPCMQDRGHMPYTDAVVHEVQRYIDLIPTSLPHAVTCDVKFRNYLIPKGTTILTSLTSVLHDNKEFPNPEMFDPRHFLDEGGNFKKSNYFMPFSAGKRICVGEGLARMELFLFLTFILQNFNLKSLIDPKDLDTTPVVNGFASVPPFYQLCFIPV
CYP2C19 inh: blocks human cytochrome P450 2C19. P33261. CYP2C19 Supersomes, luciferin-H EGE luminescence, 30 min. inhibition, % at 5 µM. hit rate 21% among 96,000. AID 778;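 active = CYP2C19 inhibition above a set limit at 5 µM in the primary screen, cut at about 50% in these data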
A number is an active result. Cut-off read from the data, not from the text of the source, unless noted: active = inhibition above about 30%; inactive = the rest.

Results for Cn1c(NC(=O)C2CCCO2)cc(=O)n(C)c1=O (stereo not given) ?
PostGolgi yeast: inactive; PostGolgi ctrl: inactive; CYP2C9 activ: inactive; CYP2C9 inh: 66; CYP2C19 activ: inactive; CYP2C19 inh: inactive

What do the screens show for `COc1ccc(NC(=O)CN(C)S(=O)(=O)c2ccccc2)cc1`?
PostGolgi yeast: inactive; PostGolgi ctrl: inactive; CYP2C9 activ: inactive; CYP2C9 inh: 55; CYP2C19 activ: inactive; CYP2C19 inh: 62

Results for COCCN1C(=O)c2ccccc2C(C(=O)Nc2ccc3c(c2)OCCO3)C1c1ccc(F)cc1 (stereo not given) ?
PostGolgi yeast: inactive; PostGolgi ctrl: inactive; CYP2C9 activ: inactive; CYP2C9 inh: inactive; CYP2C19 activ: inactive; CYP2C19 inh: inactive

Results for Cc1ccc(OCC(O)CN2CCN(Cc3ccc4c(c3)OCO4)CC2)c(C)c1 (stereo not given) ?
PostGolgi yeast: 100; PostGolgi ctrl: inactive; CYP2C9 activ: inactive; CYP2C9 inh: inactive; CYP2C19 activ: inactive; CYP2C19 inh: inactive

How did Cc1nc(CSc2ccc(Cl)cc2)cc(N2CCOCC2)n1 do in these assays?
PostGolgi yeast: inactive; PostGolgi ctrl: inactive; CYP2C9 activ: inactive; CYP2C9 inh: inactive; CYP2C19 activ: inactive; CYP2C19 inh: 94

How did Cc1c(Cl)cccc1NC(=O)c1nc(C)n(-c2cc(OC(C)C)c(Cl)cc2Cl)n1 do in these assays?
PostGolgi yeast: inactive; PostGolgi ctrl: 30.4; CYP2C9 activ: inactive; CYP2C9 inh: 83.3; CYP2C19 activ: inactive; CYP2C19 inh: inactive

What do the screens show for `Cc1nc(N2CCN(c3ccccc3)CC2)nc2c1C(=O)CC(c1ccccc1)C2` (stereo not given)?
PostGolgi yeast: inactive; PostGolgi ctrl: inactive; CYP2C9 activ: inactive; CYP2C9 inh: 83; CYP2C19 activ: inactive; CYP2C19 inh: inactive

What do the screens show for `CCNC(=O)CSc1nnc(-c2cccc(S(=O)(=O)N(CC)CC)c2)n1CCc1ccccc1`?
PostGolgi yeast: inactive; PostGolgi ctrl: inactive; CYP2C9 activ: inactive; CYP2C9 inh: inactive; CYP2C19 activ: inactive; CYP2C19 inh: inactive

Results for CCN(CC)S(=O)(=O)c1ccc(Nc2nc3ccccc3n3nnnc23)cc1 ?
PostGolgi yeast: inactive; PostGolgi ctrl: inactive; CYP2C9 activ: inactive; CYP2C9 inh: 63.1; CYP2C19 activ: inactive; CYP2C19 inh: inactive

Results for Cc1c(Cl)c(-c2n[nH]c(=S)n2-c2ccc(F)cc2)nn1C ?
PostGolgi yeast: inactive; PostGolgi ctrl: inactive; CYP2C9 activ: inactive; CYP2C9 inh: inactive; CYP2C19 activ: inactive; CYP2C19 inh: inactive

Results for O=C(CSc1nnnn1-c1ccc2c(c1)OCCO2)N1CCc2ccccc21 ?
PostGolgi yeast: inactive; PostGolgi ctrl: inactive; CYP2C9 activ: inactive; CYP2C9 inh: inactive; CYP2C19 activ: inactive; CYP2C19 inh: inactive

What do the screens show for `COc1ccc(Nc2nc(N)nc(C(F)(F)F)n2)c(OC)c1`?
PostGolgi yeast: inactive; PostGolgi ctrl: inactive; CYP2C9 activ: inactive; CYP2C9 inh: inactive; CYP2C19 activ: inactive; CYP2C19 inh: inactive

How did CCOC(=O)CC1=C(C(=O)OCC)C(c2ccncc2)C(C#N)=C(N)O1 (stereo not given) do in these assays?
PostGolgi yeast: inactive; PostGolgi ctrl: inactive; CYP2C9 activ: inactive; CYP2C9 inh: 59; CYP2C19 activ: inactive; CYP2C19 inh: 79

What do the screens show for `COc1ccc(NC2CS(=O)(=O)CC2NCc2ccco2)cc1` (stereo not given)?
PostGolgi yeast: inactive; PostGolgi ctrl: inactive; CYP2C9 activ: inactive; CYP2C9 inh: inactive; CYP2C19 activ: inactive; CYP2C19 inh: 89.2

What do the screens show for `CCC1Oc2ccccc2N(CC(=O)Nc2ccc(OC)cc2OC)C1=O` (stereo not given)?
PostGolgi yeast: inactive; PostGolgi ctrl: inactive; CYP2C9 activ: inactive; CYP2C9 inh: inactive; CYP2C19 activ: inactive; CYP2C19 inh: inactive

Results for Cc1cc2ncn(-c3ncnc4scc(-c5ccccc5)c34)c2cc1C ?
PostGolgi yeast: inactive; PostGolgi ctrl: inactive; CYP2C9 activ: inactive; CYP2C9 inh: inactive; CYP2C19 activ: inactive; CYP2C19 inh: inactive

What do the screens show for `CCSc1nc2c(cnn2-c2ccc(C)c(C)c2)c(=O)[nH]1`?
PostGolgi yeast: inactive; PostGolgi ctrl: inactive; CYP2C9 activ: inactive; CYP2C9 inh: inactive; CYP2C19 activ: inactive; CYP2C19 inh: inactive

How did COc1ccc(-c2c/c(=N\c3nc(-c4ccccc4)c(C)s3)c3ccccc3o2)cc1O do in these assays?
PostGolgi yeast: inactive; PostGolgi ctrl: inactive; CYP2C9 activ: inactive; CYP2C9 inh: 93; CYP2C19 activ: inactive; CYP2C19 inh: inactive

How did O=C(CC1SC(=Nc2ccccc2)N(CCCO)C1=O)Nc1ccc(Cl)cc1 (stereo not given) do in these assays?
PostGolgi yeast: inactive; PostGolgi ctrl: inactive; CYP2C9 activ: inactive; CYP2C9 inh: 88.2; CYP2C19 activ: inactive; CYP2C19 inh: 73.0

How did CCOc1ccc(N2C(=O)CN=C2Nc2ccccc2F)cc1 do in these assays?
PostGolgi yeast: inactive; PostGolgi ctrl: inactive; CYP2C9 activ: inactive; CYP2C9 inh: inactive; CYP2C19 activ: inactive; CYP2C19 inh: inactive

How did CCOC(=O)c1cn(CC)c2cc(N3CCOCC3)c(F)cc2c1=O do in these assays?
PostGolgi yeast: inactive; PostGolgi ctrl: inactive

What do the screens show for `COCCn1c(C)cc(C(=O)CSc2nc(C)cc(C)c2C#N)c1C`?
PostGolgi yeast: inactive; PostGolgi ctrl: inactive; CYP2C9 activ: inactive; CYP2C9 inh: inactive; CYP2C19 activ: inactive; CYP2C19 inh: 78.3

How did N/C(Cc1ccc(Cl)cc1)=N\OC(=O)c1ccc2ccccc2c1 do in these assays?
PostGolgi yeast: inactive; PostGolgi ctrl: 81.0; CYP2C9 activ: inactive; CYP2C9 inh: inactive; CYP2C19 activ: inactive; CYP2C19 inh: inactive

How did CC1CN(C(=O)C(c2ccccc2)c2ccccc2)CC(C)O1 (stereo not given) do in these assays?
PostGolgi yeast: inactive; PostGolgi ctrl: inactive; CYP2C9 activ: inactive; CYP2C9 inh: inactive; CYP2C19 activ: inactive; CYP2C19 inh: inactive

How did Cn1c(C(=O)N2CCCc3ccccc32)cc2c(=O)n3ccccc3nc21 do in these assays?
PostGolgi yeast: inactive; PostGolgi ctrl: inactive; CYP2C9 activ: inactive; CYP2C9 inh: 65; CYP2C19 activ: inactive; CYP2C19 inh: inactive

How did O=C(c1c(O)c2ccccc2oc1=O)C1CCC1 do in these assays?
PostGolgi yeast: inactive; PostGolgi ctrl: inactive; CYP2C9 activ: inactive; CYP2C9 inh: inactive; CYP2C19 activ: inactive; CYP2C19 inh: inactive

What do the screens show for `COc1ccc(C(=O)Oc2c(CN3CCOCC3)cc(Cl)c3cccnc23)cc1`?
PostGolgi yeast: inactive; PostGolgi ctrl: inactive; CYP2C9 activ: inactive; CYP2C9 inh: inactive; CYP2C19 activ: inactive; CYP2C19 inh: inactive

Results for O=S(=O)(Nn1cnnc1)c1ccccc1Cl ?
PostGolgi yeast: inactive; PostGolgi ctrl: inactive; CYP2C9 activ: inactive; CYP2C9 inh: inactive; CYP2C19 activ: inactive; CYP2C19 inh: inactive

Results for O=C(Nc1ccccc1N1CCCC1)c1cc2ccccc2o1 ?
PostGolgi yeast: inactive; PostGolgi ctrl: 39.2; CYP2C9 activ: inactive; CYP2C9 inh: inactive; CYP2C19 activ: inactive; CYP2C19 inh: inactive

Results for Cc1c(C(=O)N(Cc2cccs2)C2CCS(=O)(=O)C2)oc2ccccc12 (stereo not given) ?
PostGolgi yeast: inactive; PostGolgi ctrl: inactive; CYP2C9 activ: inactive; CYP2C9 inh: inactive; CYP2C19 activ: inactive; CYP2C19 inh: inactive

From PubChem
